According to PubChem BioAssay AID1159580 (chemical genetic matrix, 2015):
Hit rate of the full screen: of about 5,500 compounds, about 2,000 (36%) were called active. Roughly 18% stayed inconclusive and do not appear here. Cut-off read from the data, not from the text of the source: active = normalized growth mostly below about 0.91 (no sharp cut-off); inconclusive = no clear call, values can overlap the other calls; inactive = mostly above about 0.92. The list shows a part of the results.

Experiment: chemical genetic growth profiling, strain panel (AID 1159580);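 note: tested at 20 µM; growth read once vehicle control cultures reached saturation at 30 °C; 1 = growth at the plate median or of vehicle wells; lower values mean less growth of the strain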
Conditions: growth OD

Measured: normalized growth

CCC(C)C(=O)OC1CC2(C)C(c3ccoc3)OC(=O)CC23OC2(C)OC34C(OC(=O)C(C)C)C3(O)C(OC(=O)C5(C)OC5C)C5(C)CC3(O)C(C)(C5C(=O)OC)C14O2 (stereo unspecified)
inactive: S. cerevisiae deletion strains, locus YAL013W, strain DEP1, active compounds read low 1.02 | S. cerevisiae deletion strains, locus YBR021W, strain FUR4, active compounds read low 1.01 | S. cerevisiae deletion strains, locus YBR229C, strain ROT2, active compounds read low 1 | S. cerevisiae deletion strains, locus YCL029C, strain bik1, active compounds read low 1.04 | S. cerevisiae deletion strains, locus YDL035C, strain GPR1, active compounds read low 0.993 | S. cerevisiae deletion strains, locus YDL074C, strain BRE1, active compounds read low 1.01 | S. cerevisiae deletion strains, locus YDL101C, strain DUN1, active compounds read low 1.02 | S. cerevisiae deletion strains, locus YDL134C, strain PPH21, active compounds read low 1.01 | S. cerevisiae deletion strains, locus YDL185W, strain tfp1, active compounds read low 1.03 | S. cerevisiae deletion strains, locus YDL192W, strain arf1, active compounds read low 1.01 | S. cerevisiae deletion strains, locus YDR101C, strain arx1, active compounds read low 1.02 | S. cerevisiae deletion strains, locus YDR150W, strain NUM1, active compounds read low 1.02 | S. cerevisiae deletion strains, locus YDR162C, strain NBP2, active compounds read low 0.996 | S. cerevisiae deletion strains, locus YDR318W, strain mcm21, active compounds read low 1.03 | S. cerevisiae deletion strains, locus YDR388W, active compounds read low 1.02 | S. cerevisiae deletion strains, locus YDR502C, strain sam2, active compounds read low 1.03 | S. cerevisiae deletion strains, locus YEL061C, strain CIN8, active compounds read low 1.01 | S. cerevisiae deletion strains, locus YER110C, active compounds read low 1.02 | S. cerevisiae deletion strains, locus YER155C, strain BEM2, active compounds read low 1.02 | S. cerevisiae deletion strains, locus YER167W, strain BCK2, active compounds read low 1.02 | S. cerevisiae deletion strains, locus YGL078C, strain dbp3, active compounds read low 1.02 | S. cerevisiae deletion strains, locus YGL086W, strain mad1, active compounds read low 1 | S. cerevisiae deletion strains, locus YGL248W, strain PDE1, active compounds read low 1.01 | S. cerevisiae deletion strains, locus YGR078C, strain PAC10, active compounds read low 1.02 | S. cerevisiae deletion strains, locus YGR135W, strain pre9, active compounds read low 1.03 | S. cerevisiae deletion strains, locus YGR229C, strain SMI1, active compounds read low 1.03 | S. cerevisiae deletion strains, locus YGR252W, strain gcn5, active compounds read low 0.977 | S. cerevisiae deletion strains, locus YHR030C, strain SLT2, active compounds read low 1.02 | S. cerevisiae deletion strains, locus YHR079C, strain IRE1 (second series), active compounds read low 1.02 | S. cerevisiae deletion strains, locus YHR094C, strain hxt1, active compounds read low 1.01 | S. cerevisiae deletion strains, locus YHR129C, strain ARP1, active compounds read low 1.01 | S. cerevisiae deletion strains, locus YHR200W, strain rpn10, active compounds read low 1.04 | S. cerevisiae deletion strains, locus YIL066C, strain RNR3, active compounds read low 1.02 | S. cerevisiae deletion strains, locus YIL073C, strain SPO22, active compounds read low 1 | S. cerevisiae deletion strains, locus YIL125W, strain kgd1, active compounds read low 1.01 | S. cerevisiae deletion strains, locus YIR030C, strain dcg1, active compounds read low 1.02 | S. cerevisiae deletion strains, locus YJL095W, strain BCK1, active compounds read low 1.04 | S. cerevisiae deletion strains, locus YJL134W, strain LCB3, active compounds read low 1.01 | S. cerevisiae deletion strains, locus YJL168C, strain set2, active compounds read low 1.02 | S. cerevisiae deletion strains, locus YJL187C, strain SWE1 (second series), active compounds read low 1.03 | S. cerevisiae deletion strains, locus YJR043C, strain POL32, active compounds read low 1.04 | S. cerevisiae deletion strains, locus YJR075W, strain HOC1, active compounds read low 1.03 | S. cerevisiae deletion strains, locus YKL009W, strain mrt4, active compounds read low 0.994 | S. cerevisiae deletion strains, locus YKL068W, active compounds read low 1.01 | S. cerevisiae deletion strains, locus YKL085W, strain MDH1 (second series), active compounds read low 1.01 | S. cerevisiae deletion strains, locus YKL085W, strain MDH1, active compounds read low 1.01 | S. cerevisiae deletion strains, locus YKL190W, strain CNB1, active compounds read low 1 | S. cerevisiae deletion strains, locus YKR001C, strain vps1, active compounds read low 1.01 | S. cerevisiae deletion strains, locus YLR039C, strain RIC1, active compounds read low 0.862 | S. cerevisiae deletion strains, locus YLR058C, strain SHM2, active compounds read low 0.999 | S. cerevisiae deletion strains, locus YLR102C, strain apc9, active compounds read low 1.01 | S. cerevisiae deletion strains, locus YLR262C, strain YPT6, active compounds read low 0.77 | S. cerevisiae deletion strains, locus YLR268W, strain sec22, active compounds read low 1.05 | S. cerevisiae deletion strains, locus YLR330W, strain CHS5, active compounds read low 1.08 | S. cerevisiae deletion strains, locus YLR342W, strain FKS1 (second series), active compounds read low 1.01 | S. cerevisiae deletion strains, locus YLR371W, strain rom2, active compounds read low 1.03 | S. cerevisiae deletion strains, locus YLR418C, strain cdc73, active compounds read low 0.985 | S. cerevisiae deletion strains, locus YML016C, strain PPZ1, active compounds read low 1 | S. cerevisiae deletion strains, locus YML032C, strain rad52, active compounds read low 1.03 | S. cerevisiae deletion strains, locus YML124C, strain tub3, active compounds read low 1.01 | S. cerevisiae deletion strains, locus YMR078C, strain ctf18, active compounds read low 1.03 | S. cerevisiae deletion strains, locus YMR223W, strain ubp8, active compounds read low 0.999 | S. cerevisiae deletion strains, locus YMR263W, strain SAP30, active compounds read low 1.04 | S. cerevisiae deletion strains, locus YMR307W, strain GAS1, active compounds read low 0.923 | S. cerevisiae deletion strains, locus YNL067W, strain RPL9B, active compounds read low 1.03 | S. cerevisiae deletion strains, locus YNL128W, strain TEP1, active compounds read low 1.01 | S. cerevisiae deletion strains, locus YNL153C, strain GIM3, active compounds read low 1.03 | S. cerevisiae deletion strains, locus YNL233W, strain BNI4, active compounds read low 1.01 | S. cerevisiae deletion strains, locus YNL250W, strain rad50, active compounds read low 1.02 | S. cerevisiae deletion strains, locus YNL271C, strain bni1, active compounds read low 1.03 | S. cerevisiae deletion strains, locus YNL298W, strain CLA4, active compounds read low 1.03 | S. cerevisiae deletion strains, locus YNL307C, strain MCK1, active compounds read low 1.03 | S. cerevisiae deletion strains, locus YNL322C, strain KRE1, active compounds read low 1.02 | S. cerevisiae deletion strains, locus YNR052C, strain pop2, active compounds read low 1.02 | S. cerevisiae deletion strains, locus YOL006C, strain TOP1, active compounds read low 0.923 | S. cerevisiae deletion strains, locus YOL012C, strain htz1 1.81 | S. cerevisiae deletion strains, locus YOL147C, strain pex11, active compounds read low 1.03 | S. cerevisiae deletion strains, locus YOR061W, strain CKA2, active compounds read low 0.991 | S. cerevisiae deletion strains, locus YOR069W, strain VPS5, active compounds read low 1.01 | S. cerevisiae deletion strains, locus YOR136W, strain idh2, active compounds read low 1.01 | S. cerevisiae deletion strains, locus YOR144C, strain elg1, active compounds read low 1.01 | S. cerevisiae deletion strains, locus YOR184W, strain ser1, active compounds read low 1.04 | S. cerevisiae deletion strains, locus YOR316C, strain cot1, active compounds read low 1.02 | S. cerevisiae deletion strains, locus YPL055C, strain LGE1, active compounds read low 1.05 | S. cerevisiae deletion strains, locus YPL241C, strain CIN2, active compounds read low 1.01 | S. cerevisiae deletion strains, locus YPR119W, strain clb2, active compounds read low 1.01 | S. cerevisiae deletion strains, locus YPR141C, strain kar3, active compounds read low 1.03 | S. cerevisiae deletion strains, locus YPR163C, strain tif3, active compounds read low 1.02 | S. cerevisiae deletion strains, locus YPR167C, strain met16, active compounds read low 1.02 | S. cerevisiae deletion strains, strain wtn01, active compounds read low 1.03 | S. cerevisiae strains, strain wild type, active compounds read low 1
